Source: PubChem BioAssay AID431 (Sanford-Burnham Center for Chemical Genomics, 2006)
Hit rate of the full screen: of about 63,000 compounds, about 1,100 (1.7%) were called active. This excerpt belongs to a sample that is enriched for actives. Entries with a potency or affinity are not part of this list. Unmarked numbers belong to inactive results.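 The calls were made as follows: active = compounds whose percent cytotoxicity in the single-dose primary screen, scaled between solvent and toxic-drug controls, exceeds 50; inactive = the rest.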

Experiment: cytotoxicity in KRAS-transformed pancreatic duct cells, primary screen, cell-based, fluorescence, HTS (AID 431);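 also: 0% = DMSO solvent wells and 100% = doxorubicin-treated wells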
Settings: HPDE-C7K KRASV12 cells, Alamar Blue viability, 48 h; at 10 µM; stronger effect = higher value

| Compound | cytotoxicity |
| --- | --- |
| COc1ccc2nc(NCc3ccccc3)[nH]c2c1 | 39.9% |
| Cc1ccc2c(c1)[nH]c1c(N3CCN(Cc4ccccc4)CC3)ncnc12 | 107% (active) |
| O=C(Cn1ncc2c1-c1ccccc1OC2)N(Cc1ccco1)C1CCCCC1 | 2.4% |
| Cc1nnc(SCCn2c(N3CCCC(C)C3)nc3c2c(=O)n(C)c(=O)n3C)s1 (configuration not stated) | 6.4% |
| Cc1ccc(-c2csc3nc(C)n(-n4c(C)ccc4C)c(=O)c23)o1 | 10.3% |
| Cc1ccc(-c2cc(-c3ccc(F)cc3)nc(N)c2C#N)o1 | 4.4% |
| O=C1CC(N2CCN(c3nc4ccccc4s3)CC2)C(=O)N1Cc1cccs1 (configuration not stated) | 5.6% |
| COc1ccccc1NC(=O)Nc1ccc2c(c1)OCCO2 | -11.4% |
| CCOC(=O)C1CCN(C(=O)C2CC(=O)N(c3ccc(C)cc3)C2)CC1 (configuration not stated) | -13.4% |
| CCOC(=O)CC(=O)Nc1nc2ccccc2s1 | -6.8% |
| CC(=O)N(c1ccc2oc(=O)sc2c1)S(=O)(=O)c1cccs1 | 14.7% |
| COc1cccc(-n2ccnc2SCC(=O)Nc2nccs2)c1 | -7.9% |
| Cc1ccc(C2c3c(-c4ccccc4O)n[nH]c3C(=O)N2Cc2ccncc2)cc1 (configuration not stated) | 8.5% |
| COc1ccc(CCN2C(=O)c3[nH]nc(-c4ccccc4O)c3C2c2ccccc2)cc1OC (configuration not stated) | 24% |
| CCN(CC)CCCN1C(=O)c2oc3ccccc3c(=O)c2C1c1cccc(OC)c1OC (configuration not stated) | -9.4% |
| COc1ccc(Cl)cc1NC(=O)CN1CCC(n2nnc3cc(F)ccc32)CC1 | 5.7% |
| Nc1nc(-c2ccccc2)cc(C(F)(F)F)n1 | -1.4% |
| COc1ccc(OC)c(Nc2cc(C(=O)NCCCN3CCOCC3)c3ccccc3n2)c1 | 1.8% |
| N#Cc1cc(Oc2cccc3cccnc23)c(-n2nnc3ccccc32)cc1C#N | 74.9% (active) |
| COc1cccc(C2=NOC(C(=O)NC(C)(C)C)C2)c1 (configuration not stated) | 0.2% |
| CCOC(=O)N1CCN(C(=O)c2ccc3c(c2)sc2nc(-c4ccccc4)cn23)CC1 | 6.1% |
| CCOC(=O)c1ccc(NC(=O)CCc2nc(-c3ccc(Cl)cc3)no2)cc1 | 0.1% |
| OC1C=CSc2nc3ccccc3n21 (configuration not stated) | -17.8% |

| Compound | cytotoxicity |
| --- | --- |
| COc1cc2c(C(=O)N3CCN(Cc4ccc5c(c4)OCO5)CC3)cn(C)c(=O)c2cc1OC | -9% |
| O=C(NC1CCCCC1)N1CCCCCCC1 | -4.9% |
| CCOC(=O)N1CCC(=C2c3ccc(Cl)cc3CCc3cccnc32)CC1 | 90.6% (active) |
| CC1Cc2ccccc2N1S(=O)(=O)c1ccc2c(c1)n(C)c(=O)c(=O)n2C (configuration not stated) | 2.9% |
| CCOC(=O)c1ccc(NC(=O)NC(C)C2CCCO2)cc1 (configuration not stated) | -0.2% |
| O=C(CSc1nc2ccccc2[nH]1)N1CCCCC1 | 0.6% |
| COc1ccc(C(NC(C)=O)c2ccc3cccnc3c2O)c(OC)c1 (configuration not stated) | -6.2% |
| COc1cccc(NC(=O)NC2CCN(Cc3nnnn3Cc3ccc(F)cc3)CC2)c1 | -3.4% |
| O=C1c2ccccc2-c2onc3ccc(NCc4ccco4)c1c23 | 51.6% (active) |
| O=C(Nc1c(C(=O)NCc2ccco2)cnn1-c1ccccc1)c1cccc(F)c1 | 7.2% |
| CCCCNC(=O)c1c(N)n(/N=C/c2ccccn2)c2nc3ccccc3nc12 | 38.1% |
| Cc1ccc(CNS(=O)(=O)c2ccc3oc(C(=O)O)c(C)c3c2)cc1 | 1.5% |
| CCN(CCCNC(=O)CCCn1c(=O)[nH]c2ccccc2c1=O)c1cccc(C)c1 | -2.5% |
| COc1ccc(C2C3=C(Nc4ncnn42)c2ccccc2CC3)cc1OC (configuration not stated) | 50.3% (active) |
| COCCOC(=O)c1[nH]c2c(c1C)C(=O)CC(c1ccco1)C2 (configuration not stated) | 65.5% (active) |
| CCOc1ccc(-c2[nH]ncc2Oc2ccccc2OCC)c(O)c1 | 55.7% (active) |
| O=P(O)(CCc1ccccc1)CN1CCCCC1 | 2.1% |
| CCOc1ccccc1NC(=O)Cn1nnc(C(=O)Nc2ccccc2Cl)c1N | 3.6% |
| O=C(CSc1nnc(-c2ccco2)c(-c2ccco2)n1)Nc1ccccc1 | 1.2% |
| O=C(CN(C1CCCCC1)S(=O)(=O)c1ccccc1)NCc1cccnc1 | 73.1% (active) |
| CSc1nc2sc3c(c2c2nnnn12)CCC3 | 6.6% |
| Cc1nc(N)c(C#N)c(-c2ccccc2)c1C | 18.7% |
| COCCOC(=O)c1[nH]c2c(c1C)C(=O)CC(c1ccccc1)C2 (configuration not stated) | 71.5% (active) |

| Compound | cytotoxicity |
| --- | --- |
| O=C(NCc1ccc(Cl)cc1)c1ccc(COCC(F)(F)F)o1 | 7.2% |
| CN(C)c1ccc(-c2nn3c(-c4ccc(Cl)cc4)nnc3s2)cc1 | -7.1% |
| O=C(Cc1ccccc1)N(c1ccc(F)cc1)C1C=CS(=O)(=O)C1 (configuration not stated) | 3.4% |
| CC1CN(c2nnnn2-c2ccccc2)CC(C)O1 (configuration not stated) | -6.4% |
| COc1ccc(CCN2C(=O)c3[nH]nc(-c4ccccc4O)c3C2c2cccc(O)c2)cc1OC (configuration not stated) | 63.4% (active) |
| O=C(NCc1cccs1)c1noc2c1CCCC2 | 5.2% |
| c1ccc(Cn2c(SCc3nc4ccccc4s3)nnc2-c2ccco2)cc1 | 8.5% |
| Cc1ccc2c(c1)CC1(CN2C)C(=O)OC2(CCCCC2)OC1=O | -4.6% |
| Cc1ccc(NCc2nnc3n2CCCCC3)cc1 | -2.7% |
| CCCCn1c(C(C)NC(=O)CCC)nc2ccccc21 (configuration not stated) | 2.5% |
| Cc1nn(-c2ccccc2)c(C)c1C(=O)OC/C(O)=C(\C#N)c1nc2ccccc2[nH]1 | 13% |
| CCn1c2ccccc2c2cc(NC(=O)CSc3nnc(-c4ccccc4OC)n3N)ccc21 | 66% (active) |
| O=C1c2ccccc2-c2onc3ccc(NCCCn4ccnc4)c1c23 | 27.5% |
| COc1ccccc1NC(=O)N1CCN(c2ccccc2F)CC1 | 8% |
| O=C(NC1CCCc2ccccc21)C1CCC(CNc2c(N3CCOCC3)c(=O)c2=O)CC1 (configuration not stated) | -5% |
| COc1cc(NCCCC(C)N)c2ncccc2c1 (configuration not stated) | 4.4% |
| CCN1C(=O)C2C(c3ccc(O)c(OC)c3)NC(C)(C(=O)OC)C2C1=O (configuration not stated) | 9.8% |
| COc1ccc(C(O)C(CN2CCOCC2)c2ccccc2)cc1F (configuration not stated) | -8.6% |
| COC(=O)/C(=C1/Oc2cc3c(cc2S1)OCO3)C(F)(F)F | -15.1% |
| Cc1nn(Cc2ccccc2Cl)c(C)c1NC(=O)C1C2CCC(O2)C1C(=O)O (configuration not stated) | 0.4% |
| CCCCCCSC1=C(C#N)C(c2ccc(C)o2)CC(=O)N1 (configuration not stated) | -6.9% |
